# Screens deposited in PubChem by National Center for Advancing Translational Sciences (NCATS).
# In the library only some 1.4% were active in any assay of this set; here they are far more common.
# EPAC1 ag: qHTS for Agonist of cAMP-regulated guanine nucleotide exchange factor 3 (EPAC1): primary screen; Rap guanine nucleotide exchange factor 3 (Homo sapiens), O95398; EPAC1 agonist qHTS, biochemical assay; response scale: 100% = response to 6.5 mM cAMP; Potency, µM (series often up to 154 µM), for inactives: top-dose activation, usual class: activators; 0.073% of 360,000 active; AID 720707, 2013; further: nearly all actives have a fitted effect of over 60% in size
# Target sequence (O95398 whole entry, looked up): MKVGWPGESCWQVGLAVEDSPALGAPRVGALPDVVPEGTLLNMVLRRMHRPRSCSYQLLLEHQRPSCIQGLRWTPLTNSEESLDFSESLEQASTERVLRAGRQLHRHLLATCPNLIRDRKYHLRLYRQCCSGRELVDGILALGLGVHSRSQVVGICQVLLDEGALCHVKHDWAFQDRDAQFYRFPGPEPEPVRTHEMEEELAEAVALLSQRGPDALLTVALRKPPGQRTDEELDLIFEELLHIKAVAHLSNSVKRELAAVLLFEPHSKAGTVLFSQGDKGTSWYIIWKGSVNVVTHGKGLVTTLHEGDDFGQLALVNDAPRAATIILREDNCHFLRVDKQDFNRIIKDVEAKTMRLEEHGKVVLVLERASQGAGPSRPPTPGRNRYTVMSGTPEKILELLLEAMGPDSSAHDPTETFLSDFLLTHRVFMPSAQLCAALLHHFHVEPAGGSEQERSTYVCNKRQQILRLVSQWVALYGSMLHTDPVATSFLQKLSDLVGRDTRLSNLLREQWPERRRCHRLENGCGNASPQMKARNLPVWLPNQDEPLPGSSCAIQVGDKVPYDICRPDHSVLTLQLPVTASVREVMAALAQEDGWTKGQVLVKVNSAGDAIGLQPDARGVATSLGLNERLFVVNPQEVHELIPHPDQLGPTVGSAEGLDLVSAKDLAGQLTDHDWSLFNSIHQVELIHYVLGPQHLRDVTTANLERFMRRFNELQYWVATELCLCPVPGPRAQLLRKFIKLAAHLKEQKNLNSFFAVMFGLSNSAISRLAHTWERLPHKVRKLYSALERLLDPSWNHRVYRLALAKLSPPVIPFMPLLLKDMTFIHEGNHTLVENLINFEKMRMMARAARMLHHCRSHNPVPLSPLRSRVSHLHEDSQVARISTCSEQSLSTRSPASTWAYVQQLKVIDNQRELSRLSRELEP
#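 Multi-concentration qHTS readout: loss of Rap1B-bound BODIPY-GDP fluorescence driven by 100 nM EPAC1 with excess GDP (50 uM), monitored kinetically at room temperature; agonist response expressed relative to 6.5 mM cAMP.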
# EPAC1 antagonist: qHTS for Antagonist of cAMP-regulated guanine nucleotide exchange factor 3 (EPAC1): primary screen; EPAC1 GEF assay, Rap1b-BODIPY-GDP exchange fluorescence; Potency, µM (series often up to 115 µM), inactives show at the highest dose activity change, negative = inhibition, actives largely listed as inhibitors; 0.14% of 360,000 active;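 further: plate controls were vehicle for no effect and positive control for full effect; nearly all actives have a fitted effect of over 50% in size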
# EPAC2 antagonist: qHTS for Antagonist of cAMP-regulated guanine nucleotide exchange factor 2 (EPAC2): primary screen; Rap guanine nucleotide exchange factor 4 (Homo sapiens), Q8WZA2; Potency, µM (doses to about 114 µM), inactives show at the top dose activity, negative = inhibition, actives largely listed as inhibitors; EPAC2 GEF exchange of Rap1B-BODIPY-GDP, fluorescence; 0.18% of 360,000 active; AID 720708, 2013; further: on the % scale 0 is the no-effect control and ±100 the full control effect; nearly all actives have a fitted effect of over 45% in size
# EPAC2 agonist: qHTS for Agonist of cAMP-regulated guanine nucleotide exchange factor 4 (EPAC2): primary screen; Rap guanine nucleotide exchange factor 4 (Homo sapiens), Q8WZA2; EPAC2 activation, biochemical qHTS; response scale: 100% = 6.5 mM cAMP response; Potency, µM (top dose mostly 154 µM), without a hit: top-dose activation, actives largely listed as activators; 0.079% of 360,000 active; further: nearly all actives have a fitted effect of over 50% in size
#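 In this primary screen, activation is scored as increased exchange of BODIPY-GDP from Rap1B by 100 nM EPAC2, with 50 uM GDP as competitor. Signal is normalized to the 6.5 mM cAMP agonist control.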
# BRCA1 expr up: qHTS Assay to Identify Small Molecule Activators of BRCA1 Expression | MCF7-BRCA1-FFLuc reporter, luminescence, 48 h; response scale: scaled: vehicle 0%, 10 µM genistein 100% | Potency, µM (highest dose often 46.1 µM), for the others: top-dose activation, actives largely listed as activators | 1.1% of 380,000 active | AID 624202, 2012; further: nearly all actives have a fitted effect of over 80% in size
#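 Cells: MCF7-BRCA1-FFLuc, 2000/well. Exposure: 48 h, 37 °C, 5% CO2. Read: luminescence, 15 min post-substrate. Controls: genistein 10 microM (maximal activation), DMSO (neutral).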
# USP1 inh: Inhibitors of USP1/UAF1: Primary Screen; Ubiquitin carboxyl-terminal hydrolase 1 (Homo sapiens), O94782; 0.23% of 390,000 active; Potency, µM (titrated, usually from 57.1 µM), for inactives: at the highest dose activity change, negative = inhibition, usual class: inhibitors; recombinant USP1/UAF1, Ub-Rhodamine cleavage fluorescence; AID 743255, 2014; further: on the % scale 0 is the no-effect control and ±100 the full control effect; nearly all actives have a fitted effect of over 60% in size
#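 High-throughput fluorogenic screen: 1nM USP1/UAF1 complex, Ub-Rho substrate 150nM final, 50mM HEPES pH 7.8 with 0.5mM EDTA, 0.1 mg/ml BSA, 1mM TCEP and 0.01% Tween-20.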
# The depositor's hits bear a star; ? = inconclusive; . = no result given; ! = repeats disagree. The call rests on the fitted dose curve; in most records, active means well fitted curve in the direction sought with a large enough effect; inconclusive means small, poorly fitted or top-dose-only effect, or another doubt; inactive means no such curve, though single readings can be large; an effect the other way counts as inactive or inconclusive. Potency means the concentration at half of the fitted maximal effect.
SMILES,EPAC1 ag,EPAC1 antagonist,EPAC2 antagonist,EPAC2 agonist,BRCA1 expr up,USP1 inh
CN(C)/[N+]([O-])=N/Oc1ccc([N+](=O)[O-])cn1,.,.,.,.,0%,.
O=C(Nc1ccc2nc(-c3ccco3)c(-c3ccco3)nc2c1)N1CCCC1,.,.,.,.,23%,.
O=C1C=C(Nc2ccccc2O)c2ccccc2C1=O,-5%,-23%,-1%,-3%,-109%,18µM*
COc1ccc(NC(=S)NC(=O)C2CCCCC2)cc1,3%,5%,-3%,7%,7.9µM*,-13%
CCSc1nnc(NC(=O)c2ccccc2)s1,8%,-12%,1%,-10%,78%,-26%
COC(=O)c1oc2ccc(OC)cc2c1N,-1%,10%,5%,3%,?,-11%
O=C(NC1CCCCC1)c1cc(-c2cccc(Cl)c2)on1,-6%,-7%,-2%,4%,4.5µM*,-21%
C[C@@H](CO)NC(=O)c1nc[nH]c1C(=O)N[C@H](C)c1ccccc1,1%,-19%,2%,6%,9%,?
CSc1ccccc1OCc1cc(C(=O)NCc2cccc(C)n2)no1,-3%,-1%,-2%,-5%,6.3µM*,-35%
CC1CCC(NC(=O)C2COc3ccccc3O2)CC1 (stereo not given),6%,-15%,-2%,-3%,10µM*,0%
COc1c(C)cccc1C(=O)Nc1ccc(N2CCN(S(C)(=O)=O)CC2)cc1,15%,-23%,-1%,1%,3.5µM*,-5%
O=C(NNC(=O)c1cccs1)c1ccc(Br)cc1,11%,-9%,-12%,11%,13µM*,2%
COc1ccccc1C(C(=O)c1ccccc1)c1ccc2ccccc2c1 (stereo not given),18%,-7%,-23%,7%,.,.
CCN(CC)c1ccc(C=C(c2nnnn2-c2ccccc2)c2nnnn2-c2ccccc2)cc1,-3%,5%,38%,8%,-31%,?
CCOc1cc(CNc2ccc(O)cc2)cc(Br)c1OCc1ccccc1F,0%,-19%,-6%,-5%,-82%,?
Cc1ccc(NC(=O)c2cc(C)on2)cc1,8%,-6%,2%,10%,5µM*,-12%
Nc1ccc2oc3ccccc3c2c1,-15%,-9%,-7%,4%,3.2µM*,-3%
CCCCn1c(N)c(N(C)C(=O)c2cc3c(s2)CCCCC3)c(=O)[nH]c1=O,2%,-2%,26%,-3%,-19%,-17%
CCOc1ccc(/C=N/NC(=O)c2ccoc2C)cc1OC,7%,-17%,0%,13%,10µM*,?
Nc1c(C(=O)Nc2ccc3c(c2)OCCO3)nnn1Cc1ccccc1Cl,11%,-17%,-16%,17%,?,-6%
COc1ccccc1C(=O)Nc1ccccc1N1CCN(S(C)(=O)=O)CC1,-1%,-13%,-5%,4%,-24%,-15%
COc1cc2nc(N3CCOCC3)nc(NC3CCN(Cc4ccccc4)CC3)c2cc1OC,.,.,.,.,-6%,.
COC(=O)C(Cc1ccc(O)cc1)N1Cc2ccccc2C1=O (stereo not given),2%,-11%,3%,1%,10µM*,-15%
O=C(Cc1ccccc1)Nc1ccc(NC(=O)c2ccco2)nc1,-2%,-2%,-2%,2%,5.6µM*,5%
O=C(NCc1ccco1)Nc1ccc(Br)cc1Cl,-3%,4%,11%,6%,13µM*,-13%
SMILES,EPAC1 ag,EPAC1 antagonist,EPAC2 antagonist,EPAC2 agonist,BRCA1 expr up,USP1 inh
Cc1cccc(NC(=O)c2sc3nc(N)c(C#N)cc3c2N)c1,6%,0%,-15%,0%,3.2µM*,6%
COc1cnc(-c2ccccn2)nc1Oc1c(C)cccc1C,-11%,-3%,14µM*,-5%,-29%,-12%
Nc1nc2[nH]c(=S)[nH]c2c(=O)[nH]1,.,.,.,.,-11%,.
Cc1cccc(N2CCN(S(=O)(=O)c3ccc4c(c3)C(C(C)C)C(=O)N4)CC2)c1C (stereo not given),.,.,.,.,-41%,-21%
COc1ccc2sc(NCc3ccccc3)nc2c1,3%,-6%,0%,4%,2.8µM*,-24%
CC(=O)c1sc(NC(=O)c2ccc(F)c(F)c2)nc1C,8%,12%,-2%,2%,?,-2%
Clc1ccc(CSc2ccc(-c3ccco3)nn2)cc1,0%,5%,9%,11%,13µM*,-18%
CC(C)CN(C(=O)COC(=O)CSc1ccccc1)c1c(N)n(Cc2ccccc2)c(=O)[nH]c1=O,-8%,7%,4%,0%,3%,-8%
Cc1nc2ccc3nc(NC(=O)c4ccc5c(c4)OCCO5)sc3c2s1,4%,11%,-5%,10%,8.9µM*!,-22%
Cc1cc2ccccn2c1C(=O)c1ccc([N+](=O)[O-])cc1[N+](=O)[O-],0%,-17%,-10%,1%,0%,-10%
CC1OC(C(C)(C)C)CC2=C1C(=O)OC(C)(C)O2 (stereo not given),2%,15%,-15%,-1%,3%,.
N#CC1=C2C=Cc3ccccc3N2CCCC1=O,2%,-19%,-3%,8%,2.5µM*,-6%
CN(C)S(=O)(=O)c1ccc(C(=O)Nc2ccc3ncccc3c2)cc1,-4%,-1%,-3%,2%,13µM*,-23%
CN(C)c1ccc(/C=C/C(=O)c2cccnc2)cc1,11%,11%,-11%,15%,-1%,28µM*
O=C(CN1CCCC1)N1c2ccccc2C=Cc2ccccc21,2%,0%,3%,1%,1%,-24%
CC1(C)Cc2cccc(OCC(=O)Nc3cc(S(C)(=O)=O)ccc3Cl)c2O1,-2%,?,-6%,7%,-29%,-7%
